Test results reported in paper PMC5540273 (PLoS ONE, 2017).

System: PLK1
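Further: kd values determined as follow-up on hits from a single-replicate KINOMEscan panel screen.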

Q: `C[C@@H](Oc1cc(-n2cnc3ccc(NC(=O)NC(C)(C)C)cc32)sc1C(N)=O)c1ccccc1Cl` [GSK346294] was tested. Which Kd did it give?
A: 7.3 nM

Q: Which Kd does the source give for `COc1ccc(COc2cc(-n3cnc4ccccc43)sc2C(N)=O)cc1` [GSK1024304] here?
A: 37 nM

Q: Which Kd does the source give for `O=C(NCCNc1ccnc(Nc2ccc(F)cc2)n1)Nc1ccccc1F` [GSK1379880] here?
A: > 10000 nM
